# Test results taken from PubChem BioAssay (NCI).
# The panel holds about 83,000 compounds, 20% with a hit somewhere; the sample as a whole holds those more often.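 96-well plates, one dose, 48 hours. Percent growth reported; active if below 10.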 A number with no mark means an inactive call. Calls of active or inactive are those of the source.
# Tested on: SK-MEL-2 melanoma
# Test: NCI-60 one-dose screen, 48 h (100 = growth as untreated, 0 = no growth, -100 = all killed)
# Conditions: 10 µM unless noted
# Procedure: Growth inhibition of the SK-MEL-2 human tumor cell line is measured as a screen for anti-cancer activity. Cells are grown in 96 well plates and exposed to the test compound for 48 hours. Compounds are tested at a single concentration, which is 10^-5 M for most compounds. The reported endpoint is percent growth (GI% or GIPRCNT), where numbers from 0 - 100% represent growth inhibition, and numbers from -100% - 0 represent cell death. For example, a value of 40 represents 60% growth inhibition. A value of 0 means no net growth occurred over the course of the experiment. A value of -40 indicates 40% of cells at the beginning of the experiment died by the end of the experiment. A value of -100 means all cells are dead at the end of the experiment.
# NCI-60 Human Tumor Cell Lines Screen was performed using the standard one-dose NCI protocol, which is described in more detail at https://dtp.cancer.gov/discovery_development/nci-60/default.htm.
# Compounds with GIPRCNT values below 10 were considered active. Activity score was based on GIPRCNT using the following formula: […]
# Score is 0 for GIPRCNT values of 100 or above, 50 for GIPRCNT values of 0, and 100 for GIPRCNT values of -100.
row,SMILES,growth
1,COc1cc(C2CC(c3ccc(C)cc3)=NN2C(C)=O)ccc1Oc1ccnc2cc(Cl)ccc12 (stereo not given),60.6%
2,CC(=O)Oc1ccc(C23c4ccccc4C2(OC(C)=O)c2cc(OC(C)=O)ccc23)cc1 (stereo not given),97.9%
3,CCCCCCCC/C=C/CCCCCCCC1=NC(C)(C)CN1CCO,-44.4% (active)
4,Nc1nc(N)c([N+](=O)[O-])c(=O)[nH]1,84.2%
5,Oc1ccc(Cc2ccc(O)c(C3CC(c4ccc(Cl)cc4)=NN3)c2)cc1C1CC(c2ccc(Cl)cc2)=NN1 (stereo not given),-10.8% (active)
6,O=C(Nc1ccc(OCc2nnc(-c3ccccc3)o2)c(F)c1)Nc1ccc(Cl)c(C(F)(F)F)c1,16.2%
7,COc1cc(/C=C2\CCC/C(=C\c3ccc(OCC4CO4)c(OC)c3)C2=O)ccc1OCC1CO1 (stereo not given),49.7%
8,COc1ccc2c(c1)[nH]c(=O)c1c3cc(OC)c(OC)cc3cn21,6.58% (active)
9,COC(=O)[C@]12CC[C@@H](C)[C@H](C)[C@@H]1C1=CC[C@@H]3[C@@]4(C)C[C@@H](OC(=O)c5ccco5)[C@H](O)[C@@](C)(CO)[C@@H]4[C@H](O)C[C@@]3(C)[C@]1(C)CC2,-77.7% (active)
10,CCCc1nn(C)c2c(=O)[nH]c(-c3cc(S(=O)(=O)N4CCN(C)CC4)ccc3OCC)nc12,96.6%
11,Cc1cc2c(C#N)n3c(c2cc1C)C(=O)C(c1ccccc1)Oc1ccccc1-3 (stereo not given),45.2%
12,O=C1/C(=C/c2ccc([N+](=O)[O-])o2)Oc2ccc(Br)cc21,56.6%
13,N#Cc1c(N)[nH]c(S)c1C#N,92%
14,COc1c(C)c2c(c(O)c1C/C=C(\C)CCC(=O)OCCN1CCOCC1)C(=O)OC2,25.7%
15,CCSc1nnc2n(Cc3ccccc3)c(=O)c3c(C)c(C(N)=O)sc3n12,102%
16,CCCCCCOc1ccc(/C=N/NC(N)=S)cc1,69.6%
17,O=C(Cc1ccccn1)C(F)(F)C(F)(F)C(F)(F)F,109%
18,N#Cc1cccc(/C=C(/C(=O)c2ccccc2)c2ccccc2)c1,34.5%
19,O=C(O)c1ccccc1C(=O)OC1CCCC2CCCC21 (stereo not given),136%
20,COc1ccc(-c2c(N)noc2-c2cc(OC)c3c(c2)OCCO3)cc1,49.9%

row,SMILES,growth
1,CCN(CC)c1ccc(N=Nc2cc(Cl)ccc2Cl)c(NC(=O)CCC(=O)O)c1,118%
2,COc1cc(C2=NN(C(C)=O)C(c3ccc(OC(C)=O)cc3OC(C)=O)O2)c(OC(C)=O)c2ccccc12 (stereo not given),24.9%
3,O=C(NCCCO)c1cc(Cl)ccc1O,-19% (active)
4,O=C(C(=O)N1CCCCC1)c1ccc(OC2OC(CO)C(O)C(O)C2O)cc1 (stereo not given),99.4%
5,O=NC1CC=CCC1c1ccccc1 (stereo not given),108%
6,Cc1ccccc1NC(=O)c1cc2ccccc2cc1O,33%
7,Cc1cc(N2CCOCC2)nc(N2CCOCC2)n1,90.6%
8,O=C(/C(=C/c1ccc([N+](=O)[O-])cc1)c1ccccc1)c1ccccc1,24.9%
9,O=C(NN(C(=O)c1ccccc1)c1cccs1)c1ccccc1,107%
10,Nc1nc(SCc2ccccc2Cl)c(-c2ccccc2)c(SCc2ccccc2Cl)n1,120%
11,CN(CCOc1ccc(CC2SC(=O)NC2=O)cc1)c1ccccn1 (stereo not given),117%
12,Cc1cc(C(C)(C)c2cc(C)c(O)c(CN(C)C)c2)cc(CN(C)C)c1O,101%
13,OC(CCC(O)(c1ccccc1)c1ccccc1)(c1ccccc1)c1ccccc1,97.5%
14,C=C(C[C@@](O)(C(=O)Oc1ccccc1)C(=O)C1CCCCC1)c1ccccc1,105%
15,CC(=O)O[C@H]1C(=O)[C@@]2(C)C([C@H](OC(=O)c3ccccc3)[C@]3(O)C[C@H](OC(=O)[C@H](O)[C@@H](NC(=O)c4ccccc4)c4ccccc4)C(C)=C1C3(C)C)[C@]1(OC(C)=O)CO[C@@H]1C[C@@H]2O (stereo not given in full),-5.52% (active)
16,COc1ccc2c(c1)C(=O)c1c-2c(OCCCN(C)C)nc2cc(Br)ccc12,97.7%
17,Cc1nc2cc(NC(=O)CN3CCN(CCN4C(=O)c5cccc6cccc(c56)C4=O)CC3)ccc2s1,73%
18,Cn1cc(-c2csc(-c3cn(C)c4ncccc34)n2)c2cccnc21,107%
19,CCCc1cc(=O)n2c(C(=O)Nc3ccccc3OC)c(C(=O)Nc3ccc(F)cc3)sc2n1,91.6% [30 µM]
20,N#Cc1cnc2cc(OC[C@H](O)CO)c(NC(=O)CC3CSSC3)cc2c1Nc1ccc(OCc2cccc(F)c2)c(Cl)c1,-70.6% (active)
